Source: PubChem
Rows were chosen to be rich in hits. Some 2.1% of all compounds tested hit in one or more screens of this group.
aSyn rescue – alpha-synuclein toxicity inhibition in yeast | hit rate 0.14% among 370,000 | Potency, µM (doses to about 46.1 µM), for the others: at the top dose growth rescue (activation), usual class: activators | Yeast expressing alpha-synuclein, growth rescue, BacTiter-Glo, 24 h; note: % of control where 0% means no effect; nearly all actives have a fitted effect of over 65% in size
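Galactose-induced alpha-syn yeast (OD600=0.02, raffinose-pregrown) + pinned cpd, 24 hr, 30 deg C; growth by BacTiter-Glo luminescence. Growth restoration scores as activation.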
Abeta yeast res – compounds reversing amyloid beta toxicity in yeast. yeast expressing A-beta42, growth rescue, OD600, 48 h; response scale: 0% DMSO, 100% iron-clioquinol control. hit rate 0.063% among 410,000. Potency, µM (top dose mostly 46.1 µM), hits mostly activators; note: nearly all actives have a fitted effect of over 55% in size
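Growth rescue measured by 600 nm absorbance after 48 h yeast culture at 30 C with compound. Values normalized between DMSO and an equimolar ferric chloride plus clioquinol control.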
FUS suppressor – rescues growth of FUS-expressing yeast. S. cerevisiae FUS-expressing, growth rescue, OD600, 24 h. hit rate 0.24% among 390,000. Potency, µM (doses to about 76.6 µM), actives largely listed as activators;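 note: plate controls were DMSO vehicle for no effect and reference control for full effect; nearly all actives have a fitted effect of over 55% in size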
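Steps: raffinose overnight preculture; dilution to OD 0.005 in 2% galactose minimal medium; compound addition (concentration series); 24hr at 30C, 99% humidity; absorbance read at 600 nm.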
TDP43 rescue – TDP-43 toxicity inhibition in yeast | TDP-43 expressing yeast growth rescue, BacTiter-Glo, 24 h | Potency, µM (doses to about 46.1 µM), for inactives: at the highest dose growth rescue (activation), actives largely listed as activators | hit rate 1.8% among 410,000; note: % of control where 0% means no effect; nearly all actives have a fitted effect of over 50% in size
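Cell-based yeast growth screen: TDP-43 expression induced in galactose, inoculum OD600=0.02 after raffinose pregrowth to mid-log. Read-out BacTiter-Glo luminescence at 24 hr, 30 deg C; inhibition of toxicity seen as signal increase.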
Starred values were filed as active, the others as inactive; i = inactive; u = inconclusive; x = no result shown. Calls come from the whole dose curve; as a rule, active = well fitted curve in the direction sought with a large enough effect; inconclusive = small, poorly fitted or top-dose-only effect, or another doubt; inactive = no such curve, though single readings can be large; an effect the other way counts as inactive or inconclusive. Potency is the fitted concentration of half-maximal effect.

SMILES	aSyn rescue	Abeta yeast res	FUS suppressor	TDP43 rescue
O=C(CCCCCn1c(=S)[nH]c2ccccc2c1=O)NCc1ccc2c(c1)OCO2	1%	i	i	7.1µM*
CC1(C)OC(=O)C2(Cc3cc(C(F)(F)F)ccc3N3CCCCC32)C(=O)O1 (stereo unspecified)	-13%	x	x	x
COc1cc(/C=c2\[nH]c(=O)/c(=C/c3cc(OC)c(OC)c(OC)c3)[nH]c2=O)cc(OC)c1OC	-14%	x	x	x
C[C@@]12C(=O)Nc3ccc(F)cc3C(=O)N1[C@H]1c3cc(Cl)ccc3OC[C@@H]1[C@@H]2c1ccccc1	-3%	i	i	18µM*
COc1ccc(-c2nnc3ccc(SC(C)C)nn23)cc1OC	0%	x	x	x
COc1ccc(Oc2c(Cl)cnn(-c3ccc(C(C)C)c(C)c3)c2=O)cc1	x	x	i	x
Cc1ccc(NC(=S)NNC(=O)CSc2nnc(-c3ccc(C)cc3)n2C2CCCCC2)cc1	x	x	i	x
CS(=O)(=O)N1CCC[C@]2(CC[C@H](CCC#N)O2)C1	x	x	i	x
O=C(CSc1cnc2ccccc2n1)c1ccc(F)cc1	3%	i	i	18µM*
Cc1c2ccncc2cc2c1[nH]c1ccccc12	10µM*	i	i	-1%
Cc1ccc2c(c1)C1CS(=O)(=O)N(CCc3ccccc3)C(=O)N1C2 (stereo unspecified)	x	x	i	x
Cc1cc(-n2c(C)cc(C(=O)CCl)c2C)no1	-7%	i	i	3.5µM*
Cn1nc(C(=O)NCc2ccccc2Cl)c2c1-c1ccccc1SC2	x	i	i	6%
O=C(NCCc1c[nH]c2ccccc12)c1ccc(Br)o1	-8%	i	x	4%
COc1ccc(OC)c(-c2nnc(-c3ccc(C)o3)o2)c1	2%	i	i	13µM*
S=C1N(c2ccccc2)C(c2ccc(Br)cc2)N2CCCN12 (stereo unspecified)	20%	i	i	13µM*
CCCC(=O)Oc1ccc2[nH]c(C(=O)c3cc4ccccc4[nH]3)cc2c1	3%	x	x	x
O=C(O)c1ccccc1N1C(=O)c2cccc3cccc(c23)C1=O	2%	i	i	-10%
CCOc1cccc(/C=C(/C#N)c2nc3ccccc3[nH]2)c1OCC(=O)O	-1%	i	i	13%
Cc1ccc(C2CN(C)C3(C(=O)Nc4ccccc43)C23COc2ccccc2C3=O)cc1 (stereo unspecified)	3%	i	x	3.5µM*
COc1cccc(C(=O)Nc2ccccc2N2CCOCC2)c1	-1%	i	i	13µM*
CC(C)(C)c1ccc(CC(=O)N2CCC2(C)C(=O)Nc2cnc3ccccc3c2)cc1 (stereo unspecified)	u	i	u	18µM*
Cc1c(Cl)cccc1NC(=S)NC1CCCC1	-5%	u	i	20µM*
CCOC(=O)c1ccc2nc(NC(=O)C(C)C)sc2c1	-6%	u	i	10µM*
O=C(COC(=O)c1ccc([N+](=O)[O-])o1)Nc1ccc(F)cc1	-7%	i	i	16µM*
SMILES	aSyn rescue	Abeta yeast res	FUS suppressor	TDP43 rescue
COc1ccccc1NC(=O)Nc1nc(CC(=O)NCc2c(F)cccc2F)cs1	0%	i	i	22%
NC(=S)NN=C1c2ccccc2-c2ccccc21	10%	i	i	18µM*
CCCCn1c(NC(=O)c2ccccc2)nc2ccccc21	25µM*	i	i	u
O=C1CSc2ccc(C(=O)Nc3cccc(S(=O)(=O)Nc4ccc(Br)cc4)c3)cc2N1	-7%	i	7.1µM*	-14%
Cc1nn(CC(=O)OCCOc2ccc(Br)cc2)c(C)c1[N+](=O)[O-]	6%	i	i	13µM*
COc1ccc(/C(C)=N\NC(=O)c2ccco2)cc1	x	x	i	x
N#Cc1nc(-c2cccs2)oc1NCCc1ccccc1	17%	i	i	-20%
COC(=O)C1CN(C2CCCC2)CCS(=O)(=O)N1Cc1ccc(Cl)cc1 (stereo unspecified)	x	x	i	x
COc1ccc(-c2nc(C)c(CCNC(=O)c3cccs3)s2)cc1	-6%	i	i	14µM*
Cc1cccc(CSc2nnc(-c3ccco3)n2C)c1	-3%	i	i	24%
CCOC(=O)c1cnc(-n2[nH]c(C)cc2=O)[nH]c1=O	3%	i	i	1%
COc1ccc(CCNc2ncnc3c2c(-c2ccccc2)cn3-c2ccc(Cl)cc2)cc1OC	x	i	14µM*	u
O=c1c2ccccc2n(Cc2ccccc2)n1[C@@H](Cc1ccccc1)Cn1cc(-c2ccc(-c3ccccc3)cc2)nn1	x	x	i	x
Cc1ccc2oc(-c3ccc(C)c(NC(=O)COc4ccccc4C)c3)nc2c1	-4%	x	x	x
O=C(NCCc1ccc(Cl)cc1)c1ccc2c(c1)ncn2C1CCCCC1	x	x	i	x
COc1ccc(-n2nc([N+](=O)[O-])c(=NCc3ccc4c(c3)OCO4)n2O)cc1	20%	i	x	13µM*
COc1ccc(Nc2oc(COc3ccc(Cl)cc3)nc2C#N)cc1	9%	i	i	28µM*
COc1cc2c(cc1NC(=O)CSc1nnc(-c3cnccn3)n1-c1ccc(C)cc1)oc1ccccc12	x	x	18µM*	x
O=C(CSC1=NCCS1)Nc1ccc(S(=O)(=O)N2CCCCCC2)cc1	6%	i	i	0%
CCOc1ccc(/C=C/c2nc(C#N)c(N3CCN(CC)CC3)o2)cc1	x	i	i	4%
NC(=O)[C@H](Cc1cc2ccccc2s1)NC(=O)[C@@H]1CC2(CC(c3cccc(NC(=O)[C@@H]4CCC(=O)N4)c3)=NO2)CN1C(=O)/C=C/Sc1ccccc1 (stereo partly specified)	2%	i	28µM*	0%
Nn1cnc2c(c1=O)C1(CCCCC1)Cc1ccccc1-2	0%	i	x	10µM*
Cc1cc(NC(=O)CSc2nnc(Nc3ccccc3C)s2)no1	8%	i	i	2%
O=C1CC(C(=O)N2CCN(Cc3ccccc3)CC2)CN1Cc1ccccc1 (stereo unspecified)	0%	i	i	15%
CCOC(=O)C1=CCN(S(=O)(=O)c2ccc(F)cc2)C1c1ccc(F)cc1 (stereo unspecified)	4%	i	i	0%
SMILES	aSyn rescue	Abeta yeast res	FUS suppressor	TDP43 rescue
CC(NC(=O)COC(=O)C1CCN(c2ccc(C(F)(F)F)cn2)CC1)c1ccccc1 (stereo unspecified)	27%	i	i	-4%
CC(=O)C1(C(=O)NCc2ccccc2)CC(c2ccccc2C(F)(F)F)=NO1 (stereo unspecified)	x	x	i	x
S=c1[nH]nc(COc2ccc3ccccc3c2)o1	-7%	i	i	11µM*
Cc1ccccc1CS(=O)(=O)Cc1ccc(C(=O)Nc2ccc(F)cc2F)o1	x	x	i	x
CC[C@@H](CCCCCCCn1ccc2ccccc21)CCC(=O)N(c1ccccc1)c1ccccc1	x	x	i	x
Cc1cc(C)nc(SC2c3cccc4cccc(c34)C2NS(=O)(=O)c2ccccc2)n1 (stereo unspecified)	-2%	i	i	u
CC(/C=N/NC(=O)c1cc(C(C)C)[nH]n1)=C\c1ccccc1	4µM*	i	i	17%
